# Akt phos inh – HTS Assay for Inhibitors of Akt Phophorylation: Primary Screen; Neuro2A IGF-stimulated pAkt S473 HTRF, 20 min; active compounds read low; activity change, % for hits at 50 µM; 360,000 compounds, 0.32% hits; AID 651550, 2012; in the data active means activity change below about -80%; inconclusive means mostly about -51% to -80%
#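 Single-point screen (50 µM final compound) in Neuro2A cells stimulated 20 min with 6 nM IGF at 37 deg C. After lysis, Ser473-phosphorylated Akt read by HTRF (ex 330 nm, em 615/665 nm) as the 665/615 ratio.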
# Six1-Eya2 blk – qHTS Assay for Inhibitors of the Six1/Eya2 Interaction | Homeobox protein SIX1 (Homo sapiens) + Protein phosphatase EYA2 (Homo sapiens), … | AlphaScreen GST-Six1/His-Eya2 binding, biochemical; active compounds read low | activity change, % (concentration not given with the values) | 360,000 compounds, 0.56% hits
# Target sequence (O00167 whole entry, looked up): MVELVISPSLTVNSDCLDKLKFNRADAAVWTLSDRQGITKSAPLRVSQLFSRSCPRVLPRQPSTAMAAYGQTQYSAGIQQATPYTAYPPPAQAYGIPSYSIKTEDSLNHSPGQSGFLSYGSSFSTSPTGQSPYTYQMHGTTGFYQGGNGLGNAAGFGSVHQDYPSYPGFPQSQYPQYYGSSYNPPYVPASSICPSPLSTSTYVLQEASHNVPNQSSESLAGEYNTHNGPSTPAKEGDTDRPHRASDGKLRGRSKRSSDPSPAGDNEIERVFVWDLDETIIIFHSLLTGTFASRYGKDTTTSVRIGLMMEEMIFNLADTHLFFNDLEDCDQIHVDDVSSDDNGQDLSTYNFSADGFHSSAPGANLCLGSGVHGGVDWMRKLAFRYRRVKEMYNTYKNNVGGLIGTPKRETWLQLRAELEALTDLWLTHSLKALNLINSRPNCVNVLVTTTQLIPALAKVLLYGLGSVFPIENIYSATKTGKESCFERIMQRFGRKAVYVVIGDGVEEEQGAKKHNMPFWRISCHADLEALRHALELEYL
# Target sequence (Q15475 whole entry, looked up): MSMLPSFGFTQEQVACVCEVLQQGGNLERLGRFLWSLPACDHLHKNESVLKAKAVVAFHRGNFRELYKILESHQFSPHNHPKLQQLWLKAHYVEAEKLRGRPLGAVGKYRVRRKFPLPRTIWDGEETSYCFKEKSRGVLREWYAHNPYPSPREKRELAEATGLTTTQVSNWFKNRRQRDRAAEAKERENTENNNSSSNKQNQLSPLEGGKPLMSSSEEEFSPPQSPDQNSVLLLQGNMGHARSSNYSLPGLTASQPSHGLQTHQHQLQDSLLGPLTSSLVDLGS
#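 GST-Six1 + His-Eya2 (5X stock: 250/500 nM); Tris pH 8.0, 300 mM NaCl, 0.05% BSA, 0.02% Tween 20; GSH donor/Ni acceptor beads; 1 h 37 °C dark; AlphaScreen readout.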
# CtBP-E1A inh – qHTS Assay for Inhibitors of the CtBP/E1A Interaction. activity change, % (test concentration not listed). 340,000 compounds, 0.49% hits. AlphaScreen GST-E1A/His-CtBP binding, 1536-well; active compounds read low. CtBP / adenovirus E1A interaction (AlphaScreen)
#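 GST-E1A and His-tagged CtBP (125 nM each as 5X stock) were preincubated with pin-transferred compound for 2 h at 37 °C in the dark, then glutathione donor and nickel acceptor beads were added for 1 h before AlphaScreen reading.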
# CCT modulator – High-Throughput Screening for Modulators of Cytosolic Chaperonin Activity; purified chaperonin ATPase assay, HTRF ADP detection, 30 min; activity change, % (no concentration beside the values), hits read low; 360,000 compounds, 0.3% hits; in the data active means activity change below about -30%
#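 First, chaperonin was dispensed at 40 nM or 20 nM final depending on batch activity. Next, compounds were pinned at 76 uM and ATP added at 10 uM. After 30 min at 37 °C, ADP detection reagents ran 30 min at ambient temperature.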
# * marks the source's active call; other numbers are inactive results; i = inactive; ? = inconclusive; . = no result given; ! = a repeat was not active. A selection: hits, their analogues and other compounds. The true share with any hit is near 1.2%. Unless noted, no stated cut-off is given here; in the data, active means activity change below about -65%; inconclusive means mostly about -30% to -63%; inactive means weaker than that. On the % scale 0 is the no-effect control and ±100 the full control effect.
SMILES,Akt phos inh,Six1-Eya2 blk,CtBP-E1A inh,CCT modulator
CC(C)(C)NC(=O)C1c2ccccc2OCC(=O)N1Cc1ccccc1 (stereo not given),i,11,-18,-1
COc1ccc(C(O)P(=O)(O)CCc2ccccc2)cc1 (stereo not given),-109%*,-2,1,-1
Cc1ccccc1/C=C1\SC(=S)N(/N=C/c2cc([N+](=O)[O-])ccc2O)C1=O,i,?,-92*,-13
O=C(NCCCN1CCOCC1)C(=O)N/N=C/c1ccccc1O,i,-75*,?,0
COc1cccc(/C=N/NC(=O)C(=O)NCc2ccco2)c1OC,i,-2,2,1
NS(=O)(=O)c1ccc(NC(=O)CN2C(=O)CCC2=O)cc1,i,2,.,2
CCOc1ccc(C(=O)N/N=C/c2cccc3cccnc23)cc1,i,-92*,-98*,0
CCN(C(=O)COc1cc(=O)n(C)c2ccccc12)c1cccc(Cl)c1,.,-1,-4,-55*
COCCN(C(=O)COC(=O)c1ccccc1NCc1ccco1)c1c(N)n(Cc2ccccc2)c(=O)[nH]c1=O,i,-7,6,2
CN1CCN(C(=O)C(C(=O)c2ccc(F)cc2)n2ccccc2=O)CC1 (stereo not given),-99%*,-2,8,0
COc1ccc(C(=O)N(C)Cc2ccc(C)o2)cc1OC1CCN(C(C)=O)CC1,i,-9,1,-4
NC(=S)NNc1cccc2cccnc12,i,-92*,-92*,1
CCC(=O)Oc1ccc(C(=O)Nc2ccc3c(c2)C(=O)N(C2CCCCC2)C3=O)cc1,i,1,3,-1
N/C(=N\NS(=O)(=O)c1ccccc1C(F)(F)F)c1ccccn1,i,-6,.,-1
Cc1ccsc1/C=N/n1c(-c2ccccn2)n[nH]c1=S,i,-78*,?,-2
COc1ccc(-c2cc(-c3ccccc3)nc(N)n2)c(O)c1,i,-77*,-25,-2
COc1nccnc1NS(=O)(=O)c1ccc(NCc2cc(Br)ccc2O)cc1,i,-77*,-73*,-4
Cc1cc(NS(=O)(=O)c2ccc(Nc3nc(-c4ccc(C)c(C)c4)cs3)cc2)no1,i,-11,-5,0
Cc1c(Cl)cccc1N=Cc1ccc([N+](=O)[O-])s1,i,-67*,?,1
CC(C)c1nnc(NC(=O)CCC(=O)N2CCN(Cc3ccccc3)CC2)s1,i,2,1,-43*
Cc1ccc2c(Cl)cc(Cl)c(O)c2n1,i,?,-65*,-2
Cc1ccc2cccc(SCC(=O)Nc3ccc(F)cc3)c2n1,i,2,4,-74*
COc1cccc(/C=N/Nc2nc3ccccc3n3cnnc23)c1O,i,-87*,-93*,-1
Cc1cc(O)ccc1Nc1nc(-c2sc(N)nc2C)cs1,.,?,-67*,3
Cc1ccc(S(=O)(=O)NCC(=O)NCc2cc(=O)n(C)c(=O)n2C)cc1,i,3,1,2
SMILES,Akt phos inh,Six1-Eya2 blk,CtBP-E1A inh,CCT modulator
CCN(CC(=O)Nc1ccc(NC(C)=O)cc1)CC(=O)Nc1cccc(Cl)c1,i,-2,-24,-71*
CC1C/C(=C/c2ccncc2)C(=O)/C(=C/c2ccncc2)C1 (stereo not given),i,-1,6,-38*
COc1ccc(C(=O)N/N=C/c2c(CO)cnc(C)c2O)cc1,i,?,.,0
COc1ccc(N2CCN(CC(=O)Nc3ncc(C)s3)CC2)cc1,i,-8,.,2
O=C1/C(=C/c2ccncc2)Cc2ccccc21,i,-1,0,-2
COc1ccc(-c2c(C(=O)c3ccc(Br)cc3)[nH]c(N)c2C(=O)c2ccccc2)cc1OC,i,-17,-2,1
Cc1ccccc1C(=O)Nc1ccc2c(C#N)c3nc4ccccc4nc3n2c1,i,?,-71*,-5
COc1cc2[nH]c(=S)nc(NCc3ccc(Cl)cc3)c2cc1OC,i,?,?,1
COC(=O)Nc1nc(-c2ccccc2)c(C(=O)c2ccc(Cl)cc2)s1,-86%*,-5,-3,4
Cc1cccc(NC(=O)CCCCCN2C(=O)c3ccccc3C2=O)n1,i,10,-10,-1
CN(C)c1ccc(/C=C(\C#N)C(=O)Nc2nc3c(s2)CCN(Cc2ccccc2)C3)cc1,i,0,9,0
Cn1c(CSc2nc3ccccc3s2)nnc1SCC(=O)NCCCN1CCOCC1,-136%*,6,2,0
Cc1oc(C(=O)O)cc1COc1cccc2cccnc12,i,?,-71*,-4
COc1ccc(C(=O)CSc2nnc(CNc3nc(-c4ccccc4)cs3)n2C)cc1,i,-71*,-70*,0
CN(CC(=O)Nc1cccc(F)c1)C(=O)c1ccc(COc2ccccc2)cc1,i,-70*,-9,-2
O=C1C(=Cc2ccco2)CCC1=Cc1ccco1,i,-83*,-1,0
COC(=O)[C@]12CCCCC=C1N(Cc1cccc3ccccc13)C(=O)[C@H](CC(=O)NCCc1ccccc1OC)C2,i,0,-25,1
COc1ccc(OC)c(NC(=O)CSc2nn3c(=O)c(C)nnc3s2)c1,i,?,-88*,0
OC(COc1ccc2c(c1)CCC2)Cn1cnc2ccccc21 (stereo not given),-123%*,-9,-7,2
CC1NC(=O)c2cccnc2-n2c1nc1ccccc1c2=O (stereo not given),i,1,-20,-2
O=[N+]([O-])c1ccc(O)c(/C=N/Nc2ccccn2)c1,i,-90*,-92*,2
COc1ccccc1OCc1nc(C#N)c(NCCCn2ccnc2)o1,i,-1,-4,1
CCOc1ccc(Nc2cc(C)nc(-n3nc(C)cc3C)n2)cc1,i,-68*,-79*,1
NS(=O)(=O)c1ccc(Nc2nc(-c3ccc(F)cc3)cs2)cc1,i,-11,-1,0
CCOc1cc(/C=N/Nc2nc(C)cc(=O)[nH]2)ccc1O,i,?,?,-3
SMILES,Akt phos inh,Six1-Eya2 blk,CtBP-E1A inh,CCT modulator
CCCn1c(N2CCN(CC(=O)NCc3cccs3)CC2)nc2ccccc21,-110%*,-3,-3,-1
CCOc1ncc(S(=O)(=O)N2CCN(CC)CC2)cc1C(=O)O,i,7,-1,0
CC(C)C(O)(C#CCN1CCCCCC1)c1ccccc1 (stereo not given),i,1,6,-38*
CN(c1ccccc1C(=O)Nc1ccc(CC#N)cc1)S(=O)(=O)c1ccccc1,i,7,16,-4
Cc1ccccc1CN1[C@@H]2c3ccccc3C[C@@H]2OCCS1(=O)=O,i,7,-1,0
O=C(c1cc2n(n1)C(C(F)(F)F)CC(c1ccco1)N2)N1CCc2ccccc2C1 (stereo not given),i,-11,-6,3
COc1ccc(N2CCN(S(=O)(=O)CCNC(=O)COc3ccc(Cl)cc3)CC2)cc1,i,0,3,-40*
